Results reported in PubChem BioAssay (NCATS).
Results filed as inconclusive are left out. Active and inactive are the calls of the source. The call rests on the fitted dose curve; in most records, active means well fitted inhibition curve with a large enough effect; inconclusive means small, poorly fitted or top-dose-only effect; inactive means flat fitted curve, though single readings scatter.

Assays:
Assay in all cases: qHTS profiling for inhibitors of Plasmodium falciparum proliferation (AID 504749); further: nearly all actives have a fitted effect of over 60% in size
Settings in all cases: P. falciparum in erythrocytes, SYBR Green DNA, 72 h; series mostly up to 28.7 µM
[1] = tested on: ECU
In short: (§1)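 Quantitative HTS: compounds pinned into medium, infected erythrocytes added (0.3% parasitemia, 2.5% hematocrit), 72 h culture at 37 C under 5% CO2. Saponin/Triton lysis with SYBR Green I, overnight RT, then fluorescence read.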

[2] = tested on: FAB9
In short: as §1

[3] = tested on: GB4
In short: as §1

[4] = tested on: HB3
In short: as §1

[5] = tested on: ICS
In short: as §1

[6] = tested on: JCK
In short: as §1

[7] = tested on: N140
In short: as §1

[8] = tested on: P93_24
In short: as §1

[9] = tested on: P94_40
In short: as §1

[10] = tested on: PAD
In short: as §1

[11] = tested on: PC15
In short: as §1

[12] = tested on: PC26
In short: as §1

[13] = tested on: PC49
In short: as §1

[14] = tested on: SC27B
In short: as §1

[15] = tested on: TAB109
In short: as §1

[16] = tested on: TAB113
In short: as §1

[17] = tested on: TAB165
In short: as §1

[18] = tested on: W2
In short: as §1

Measured: Potency
Potency means the concentration at half of the fitted maximal effect.

CN1C(=O)OC(C)(C)C1=O
inactive: [1] | [2] | [3] | [4] | [5] | [6] | [7] | [8] | [9] | [10] | [11] | [12] | [13] | [14] | [15] | [16] | [17] | [18]

O=C1[O][Bi][O]c2ccccc21
inactive: [1] | [2] | [3] | [4] | [5] | [6] | [7] | [8] | [9] | [10] | [11] | [12] | [13] | [14] | [15] | [16] | [17] | [18]

O=P(O)(O)OC[C@H]1O[C@](O)(COP(=O)(O)O)[C@@H](O)[C@@H]1O
inactive: [1] | [2] | [3] | [4] | [5] | [6] | [7] | [8] | [9] | [10] | [11] | [12] | [13] | [14] | [15] | [16] | [17] | [18]

COC1=C(OC)C(=O)C(C/C=C(\C)CC/C=C(\C)CC/C=C(\C)CC/C=C(\C)CC/C=C(\C)CC/C=C(\C)CC/C=C(\C)CC/C=C(\C)CC/C=C(\C)CCC=C(C)C)=C(C)C1=O
inactive: [1] | [2] | [3] | [4] | [5] | [6] | [7] | [8] | [9] | [10] | [11] | [12] | [13] | [14] | [15] | [16] | [17] | [18]

ClC(Cl)Cl
inactive: [1] | [2] | [3] | [4] | [5] | [6] | [7] | [8] | [9] | [10] | [11] | [12] | [13] | [14] | [15] | [16] | [17] | [18]

C=C(C)C1CC=C(C)CC1 (centres undefined)
inactive: [1] | [2] | [3] | [4] | [5] | [6] | [7] | [8] | [9] | [10] | [11] | [12] | [13] | [14] | [15] | [16] | [17] | [18]

O=C(NNCS(=O)(=O)O)c1ccncc1
inactive: [1] | [2] | [3] | [4] | [5] | [6] | [7] | [8] | [9] | [10] | [11] | [12] | [13] | [14] | [15] | [16] | [17] | [18]

CC(C)c1ncc([N+](=O)[O-])n1C
inactive: [1] | [2] | [3] | [4] | [5] | [6] | [7] | [8] | [9] | [10] | [11] | [12] | [13] | [14] | [15] | [16] | [17] | [18]

CCC(C)[C@@H](N)C(=O)O (some centres undefined)
inactive: [1] | [2] | [3] | [4] | [5] | [6] | [7] | [8] | [9] | [10] | [11] | [12] | [13] | [14] | [15] | [16] | [17] | [18]

CC(C)O
inactive: [1] | [2] | [3] | [4] | [5] | [6] | [7] | [8] | [9] | [10] | [11] | [12] | [13] | [14] | [15] | [16] | [17] | [18]

[O-][N+](=Nc1ccccc1)c1ccccc1
inactive: [1] | [2] | [3] | [4] | [5] | [6] | [7] | [8] | [9] | [10] | [11] | [12] | [13] | [14] | [15] | [16] | [17] | [18]

Nc1ncnc2c1ncn2CCOCP(=O)(O)O
inactive: [1] | [2] | [3] | [4] | [5] | [6] | [7] | [8] | [9] | [10] | [11] | [12] | [13] | [14] | [15] | [16] | [17] | [18]

CCOc1ccc(NC(=S)Nc2ccc(OCC)cc2)cc1
inactive: [1] | [2] | [3] | [4] | [5] | [6] | [7] | [8] | [9] | [10] | [11] | [12] | [13] | [14] | [15] | [16] | [17] | [18]

COc1ccc(C(=O)c2ccc(C)cc2)c(O)c1
inactive: [1] | [2] | [3] | [4] | [5] | [6] | [7] | [8] | [9] | [10] | [11] | [12] | [13] | [14] | [15] | [16] | [17] | [18]

O=c1[nH]c(=O)n([C@H]2C[C@H](O)[C@@H](CO)O2)cc1/C=C/Br
inactive: [1] | [2] | [3] | [4] | [5] | [6] | [7] | [8] | [9] | [10] | [11] | [12] | [13] | [14] | [15] | [16] | [17] | [18]

CC(=O)Nc1ccc(OC(C)=O)cc1
inactive: [1] | [2] | [3] | [4] | [5] | [6] | [7] | [8] | [9] | [10] | [11] | [12] | [13] | [14] | [15] | [16] | [17] | [18]

CC(=O)Oc1cc(C(F)(F)F)ccc1C(=O)O
inactive: [1] | [2] | [3] | [4] | [5] | [6] | [7] | [8] | [9] | [10] | [11] | [12] | [13] | [14] | [15] | [16] | [17] | [18]

Cc1ncc[nH]1
inactive: [1] | [2] | [3] | [4] | [5] | [6] | [7] | [8] | [9] | [10] | [11] | [12] | [13] | [14] | [15] | [16] | [17] | [18]

CCCOc1cc(N)ccc1C(=O)OCCN(CC)CC
inactive: [1] | [2] | [3] | [4] | [5] | [6] | [7] | [8] | [9] | [10] | [11] | [12] | [13] | [14] | [15] | [16] | [17] | [18]

N=C(N)n1cccn1
inactive: [1] | [2] | [3] | [4] | [5] | [6] | [7] | [8] | [9] | [10] | [11] | [12] | [13] | [14] | [15] | [16] | [17] | [18]

CCOc1ccc(S(=O)(=O)O)c2cccnc12
inactive: [1] | [2] | [3] | [4] | [5] | [6] | [7] | [8] | [9] | [10] | [11] | [12] | [13] | [14] | [15] | [16] | [17] | [18]

COc1cc(C)c(/C=C/C(C)=C/C=C/C(C)=C/C(=O)O)c(C)c1C
inactive: [1] | [2] | [3] | [4] | [5] | [6] | [7] | [8] | [9] | [10] | [11] | [12] | [13] | [14] | [15] | [16] | [17] | [18]

C=CC[C@@H]1/C=C(\C)C[C@H](C)C[C@H](OC)[C@H]2O[C@@](O)(C(=O)C(=O)N3CCCC[C@H]3C(=O)O[C@H](/C(C)=C/[C@@H]3CC[C@@H](O)[C@H](OC)C3)[C@H](C)[C@@H](O)CC1=O)[C@H](C)C[C@@H]2OC
active: [1] 1260 nM | [2] 2000 nM | [3] 3790 nM | [4] 1000 nM | [5] 447 nM | [6] 3980 nM | [7] 891 nM | [8] 2000 nM | [9] 2000 nM | [10] 1410 nM | [11] 2240 nM | [12] 1690 nM | [13] 2000 nM | [14] 1780 nM | [15] 2000 nM | [16] 1780 nM | [17] 1410 nM | [18] 338 nM

CCc1ccc(S(=O)(=O)O)cc1
inactive: [1] | [2] | [3] | [4] | [5] | [6] | [7] | [8] | [9] | [10] | [11] | [12] | [13] | [14] | [15] | [16] | [17] | [18]

Oc1cc(O)cc(O)c1
inactive: [1] | [2] | [3] | [4] | [5] | [6] | [7] | [8] | [9] | [10] | [11] | [12] | [13] | [14] | [15] | [16] | [17] | [18]

CC(=O)NCCCS(=O)(=O)O
inactive: [1] | [2] | [3] | [4] | [5] | [6] | [7] | [8] | [9] | [10] | [11] | [12] | [13] | [14] | [15] | [16] | [17] | [18]

CC(CCc1ccc(O)cc1)NCC(O)c1ccc(O)cc1 (centres undefined)
inactive: [1] | [2] | [3] | [4] | [5] | [6] | [7] | [8] | [9] | [10] | [11] | [12] | [13] | [14] | [15] | [16] | [17] | [18]

O=C(O)[C@H]1CN(C/C=C/P(=O)(O)O)CCN1
inactive: [1] | [2] | [3] | [4] | [5] | [6] | [7] | [8] | [9] | [10] | [11] | [12] | [13] | [14] | [15] | [16] | [17] | [18]
